Here are results for eight compounds from PubChem BioAssay (NCI).

Test systems include HCT-15 colon; HT29 colon; SNB-75 CNS; SNB-19 CNS; U251 CNS; PC-3 prostate; SK-MEL-5 melanoma; UACC-62 melanoma; LOX IMVI melanoma; SK-MEL-28 melanoma; SK-MEL-2 melanoma; EKVX NSCLC; SN12C renal; UO-31 renal; TK-10 renal; ACHN renal; A498 renal; CCRF-CEM leukemia; MOLT-4 leukemia; CAKI-1 renal.
What all share (assay): NCI-60 one-dose screen, 48 h (100 = growth as untreated, 0 = no growth, -100 = all killed)
Details in all cases: 10 µM unless noted

The panel holds about 83,000 compounds, 20% with a hit somewhere; the sample as a whole holds those more often.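 Step 1: grow cells in 96-well plates. Step 2: add test compound at a single concentration. Step 3: incubate 48 h. Step 4: record percent growth.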 Values without a mark were called inactive. Active and inactive are the calls of the source. Rule for the calls: active = growth percent below 10; inactive = the rest.

Regarding `COc1cc(C(=O)/C=C/c2c(C)n([O-])c3ccc(Cl)cc3[n+]2=O)cc(OC)c1OC`, the growth is 29.6% in the test on HCT-15 colon; 62.8% in the test with HT29 colon; 60.4% in the test on SNB-75 CNS; 99.8% in the test on SNB-19 CNS; 61.4% in the test with U251 CNS; 46.7% with PC-3 prostate. Moreover, the growth in the test with SK-MEL-5 melanoma was 89.4%; in the test with UACC-62 melanoma it was 60.4%; in the test on LOX IMVI melanoma, 65.8%; in the test on SK-MEL-28 melanoma, 80.8%; in the test on SK-MEL-2 melanoma it was 59.6%; with EKVX NSCLC, 80.9%. Besides, the growth in the test with SN12C renal is 56.3%; with UO-31 renal it was 43%; in the test on TK-10 renal it was 46.1%; with ACHN renal, 53.5%; with A498 renal it was 100%; in the test on CCRF-CEM leukemia it was -30.6% (active). In addition, the growth with MOLT-4 leukemia was 6.41% (active).
Turning to `O=C1Nc2ccccc2/C1=N/c1nc(-c2ccc(Cl)cc2)cs1`, the growth in the test on HCT-15 colon was 71.2%; in the test with HT29 colon it was 46.3%; in the test on SNB-75 CNS, 90.8%; with SNB-19 CNS, 75.1%; in the test on U251 CNS, 53.8%; in the test on PC-3 prostate it was 35.2%. The growth with SK-MEL-5 melanoma is 76.7%; in the test on UACC-62 melanoma, 61%; with LOX IMVI melanoma, 68.9%; in the test on SK-MEL-28 melanoma, 84.4%; in the test on SK-MEL-2 melanoma it was 88.2%; in the test with EKVX NSCLC, 60.2%. Besides, the growth with SN12C renal was 79.1%; with UO-31 renal it was 52.2%; in the test with TK-10 renal, 87.9%; with ACHN renal, 80.2%; in the test with A498 renal it was 51%; in the test on CCRF-CEM leukemia, 41%. Moreover, in the test on MOLT-4 leukemia, the growth is 25%.
On to `c1ccc2c(-c3c4ccsc4cc4[nH]c5ccccc5c34)c[nH]c2c1`, for which the growth was 24.7% in the test on HCT-15 colon; 8.87% (active) with HT29 colon; 20.3% with SNB-75 CNS; 48.5% with SNB-19 CNS; 38.7% in the test on U251 CNS; 36.1% with PC-3 prostate. In addition, the growth in the test with SK-MEL-5 melanoma was 31.9%; in the test on UACC-62 melanoma it was 44.8%; with LOX IMVI melanoma it was 26.9%; in the test on SK-MEL-28 melanoma, 48.9%; in the test with SK-MEL-2 melanoma it was 23.9%; in the test with EKVX NSCLC, 53.3%. The growth with SN12C renal is 50.1%; in the test with UO-31 renal, 40.1%; in the test with TK-10 renal, 76%; in the test with ACHN renal it was 43.3%; in the test on CAKI-1 renal, 34.5%; in the test with MOLT-4 leukemia it was 32.2%.
Turning to `COc1cc(C2NC(c3cc(OC)c(OC)c(OC)c3)C(C#N)(C#N)C2(C#N)C#N)cc(OC)c1OC` (stereo not given), the growth was 97.9% in the test with HCT-15 colon; 105% in the test with HT29 colon; 80.7% in the test on SNB-75 CNS; 98.5% with SNB-19 CNS; 106% in the test with U251 CNS; 99.3% in the test on PC-3 prostate. In addition, the growth with SK-MEL-5 melanoma was 89.5%; with UACC-62 melanoma it was 98.2%; in the test with LOX IMVI melanoma, 98.2%; in the test on SK-MEL-28 melanoma, 96.5%; in the test on SK-MEL-2 melanoma, 101%; in the test with EKVX NSCLC, 97.6%. For the same compound, the growth in the test with SN12C renal was 100%; in the test on UO-31 renal, 83.8%; in the test with TK-10 renal it was 103%; in the test on ACHN renal it was 97.7%; in the test on A498 renal, 107%; in the test with CCRF-CEM leukemia it was 136%. Further, the growth in the test on MOLT-4 leukemia was 96.8%.
Take `CCCC1C(C(=O)OCC)=C(N)Oc2cc(O)ccc21` (stereo not given): the growth is 96.7% in the test with HCT-15 colon; 97.8% with HT29 colon; 76.9% in the test with SNB-75 CNS; 103% with SNB-19 CNS; 104% with U251 CNS; 77.5% in the test on PC-3 prostate. The growth in the test on SK-MEL-5 melanoma is 96.5%; in the test with UACC-62 melanoma, 94.8%; in the test with LOX IMVI melanoma it was 90.4%; with SK-MEL-28 melanoma it was 114%; with SK-MEL-2 melanoma, 99%; in the test with EKVX NSCLC, 80.6%. The growth is 103% with SN12C renal; 70.7% with UO-31 renal; 105% in the test on TK-10 renal; 94.1% with ACHN renal; 109% in the test on A498 renal; 99.7% in the test on CCRF-CEM leukemia. In addition, in the test on MOLT-4 leukemia, the growth is 89%.
As for `CCCNC(=O)Oc1ccc(/C(=C(\C)c2ccccc2)c2ccc(OCCN3CCCCC3)cc2)cc1`, the growth was 19.2% with HCT-15 colon; 4.11% (active) in the test with HT29 colon; 88.9% with SNB-75 CNS; 79% in the test on SNB-19 CNS; 56.4% with U251 CNS; 57.1% in the test on PC-3 prostate. Also, the growth in the test with SK-MEL-5 melanoma was 77.8%; with UACC-62 melanoma, 70.6%; in the test with LOX IMVI melanoma it was 73.8%; with SK-MEL-28 melanoma, 70.5%; in the test on SK-MEL-2 melanoma it was 90.6%; in the test with EKVX NSCLC, 82.2%. In addition, the growth was 71.4% in the test with SN12C renal; 46.5% with UO-31 renal; 90.2% in the test with TK-10 renal; 91% with ACHN renal; 65.8% with CAKI-1 renal; 72.2% in the test on CCRF-CEM leukemia. Also, the growth in the test with MOLT-4 leukemia was 60.1%.
Regarding `CN(C)c1ccc(-c2c(C#N)c(N)n3nc(N)c(C#N)c3c2C#N)cc1`, the growth in the test with HCT-15 colon was 81.8%; in the test with HT29 colon, 83.5%; in the test with SNB-75 CNS, 88.5%; in the test with SNB-19 CNS it was 95.4%; in the test with U251 CNS, 90.1%; in the test on PC-3 prostate, 76.6%. The growth in the test with SK-MEL-5 melanoma was 71.1%; in the test with UACC-62 melanoma, 113%; in the test with LOX IMVI melanoma, 8.51% (active); in the test on SK-MEL-28 melanoma it was 96.3%; in the test with SK-MEL-2 melanoma, 88.3%; with EKVX NSCLC it was 76.5%. The growth is 72.3% in the test with SN12C renal; 75.5% with UO-31 renal; 82.4% with TK-10 renal; 86.5% in the test with ACHN renal; 106% with A498 renal; 94% with CCRF-CEM leukemia. Also, in the test with MOLT-4 leukemia, the growth was 90%.
Turning to `CC1(C)NCCC[C@]2(C)[C@H]3CC=C4[C@@H]5C[C@@](C)(CO)CC[C@]5(C)CC[C@@]4(C)[C@]3(C)CC[C@@H]12`, the growth is 29.9% in the test on HCT-15 colon; 5.18% (active) with HT29 colon; 98.9% in the test on SNB-75 CNS; 61.6% with SNB-19 CNS; 34.2% with U251 CNS; 35.1% in the test with PC-3 prostate. The growth in the test with SK-MEL-5 melanoma was 50.7%; in the test on UACC-62 melanoma it was 73.6%; with LOX IMVI melanoma, 45.2%; in the test with SK-MEL-28 melanoma, 68.2%; in the test on SK-MEL-2 melanoma it was 48.4%; in the test on EKVX NSCLC, 86.5%. Further, the growth in the test with SN12C renal is 62.1%; in the test with UO-31 renal it was 69.3%; in the test with TK-10 renal, 63.3%; in the test on ACHN renal it was 54.3%; in the test with CAKI-1 renal, 76.7%; in the test with MOLT-4 leukemia, 33.8%.
